# Assay results reported in the supplement of paper PMC8728848.
# The sample as a whole holds a higher share of the strongest signals than the screen did.
# Legend:
# Assay in all cases: glycan array binding signal (z-score within array); higher = stronger binding
# Settings in all cases: glycan notation: IUPAC condensed, linker removed
# Gal(a1-2)Gal = test system: Gal(a1-2)Gal
# How it was run: (§1)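 Columns mapping to the same glycan were averaged after glycan names were converted to IUPAC-condensed notation. The data come from 3228 arrays in the Consortium for Functional Glycomics database, limited to those with an available protein sequence. Binding is reported as a within-array Z-score averaged across arrays of one protein sequence and across linkers.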
# [1] = test system: Gal(a1-3)Gal(b1-3)GlcNAc(b1-2)Man(a1-3)[Gal(a1-3)Gal(b1-3)GlcNAc(b1-2)Man(a1-6)]Man(b1-4)GlcNAc(b1-4)GlcNAc
# How it was run: as §1
# [2] = test system: Gal(a1-3)Gal(b1-3)GlcNAc(b1-6)GalNAc
# How it was run: as §1
# Gal(a1-3)Gal(b1-3)GlcNAc = test system: Gal(a1-3)Gal(b1-3)GlcNAc
# How it was run: as §1
# [3] = test system: Gal(a1-3)Gal(b1-4)GlcNAc(b1-2)Man(a1-3)[Gal(a1-3)Gal(b1-4)GlcNAc(b1-2)Man(a1-6)]Man(b1-4)GlcNAc(b1-4)GlcNAc
# How it was run: as §1
# [4] = test system: Gal(a1-3)Gal(b1-4)GlcNAc(b1-2)Man
# How it was run: as §1
# [5] = test system: Gal(a1-3)Gal(b1-3)[Fuc(a1-4)]GlcNAc(b1-2)Man(a1-3)[Gal(a1-3)Gal(b1-3)[Fuc(a1-4)]GlcNAc(b1-2)Man(a1-6)]Man(b1-4)GlcNAc(b1-4)GlcNAc
# How it was run: as §1
substance,measurement,setting,value
Epa22,glycan array binding signal (z-score),Gal(a1-2)Gal,-0.244
"Wza (Escherichia coli), P0A930",glycan array binding signal (z-score),[1],0.652
LcI (Legionella pneumophila),glycan array binding signal (z-score),[2],4
same,glycan array binding signal (z-score),Gal(a1-3)Gal(b1-3)GlcNAc,4.41
same,glycan array binding signal (z-score),[3],0.12
same,glycan array binding signal (z-score),[4],-0.012
"SiiE (Salmonella typhimurium), A0A0H3NVH0",glycan array binding signal (z-score),Gal(a1-3)Gal(b1-3)GlcNAc,0.637
Actinohivin (Actinomycete K97),glycan array binding signal (z-score),[5],0.526
"SpGH101 (Streptococcus pneumoniae), Q8DR60",glycan array binding signal (z-score),[5],0.17
